# PubChem BioAssay (NCATS)
# Inconclusive results are not listed. Active and inactive are the calls of the source. Unless noted, no rule for the calls is given here.
# Key:
# [1] = qHTS profiling for inhibitors of Plasmodium falciparum (3D7) proliferation (AID 743322);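 also: infected erythrocytes exposed to compound for 72 h before lysis; 100% = DMSO vehicle wells and 0% = 0.29 µM artemisinin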; details: P. falciparum 3D7 proliferation; at 28.7 µM (top of the series)
# Procedure, shortened: (§1)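 Erythrocytes infected with P. falciparum (0.3% parasitemia, 2.5% hematocrit) incubated with compounds 72 h at 37 C, 5% CO2. Lysis with saponin/Triton buffer containing SYBR Green I, overnight at room temperature in the dark; DNA fluorescence (485/535 nm) normalised to 0.29 uM artemisinin and DMSO.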
# [2] = qHTS profiling for inhibitors of Plasmodium falciparum (HB3) proliferation (AID 743324; active = well fitted curve in the direction sought with a large enough effect; an effect the other way counts as inactive or inconclusive;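 also: 100% = DMSO vehicle wells and 0% = artemisinin-treated control wells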); details: Plasmodium falciparum HB3 blood-stage proliferation; at 28.7 µM (top of the series)
# Procedure, shortened: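 P. falciparum HB3 grown in erythrocytes (0.3% parasitemia, 2.5% hematocrit final) with compound for 72 h at 37 C, 5% CO2. Parasite DNA detected by SYBR Green after saponin/triton lysis overnight; normalized to 0.29 uM artemisinin and DMSO.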
# [3] = qHTS profiling of the MIPE4 collection as inhibitors of Plasmodium falciparum (3D7) proliferation (AID 743344);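 also: scaled between DMSO vehicle wells and 0.29 µM artemisinin as full inhibition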; details: P. falciparum 3D7 in erythrocytes, SYBR Green DNA fluorescence, 72 h; at 28.5 µM (top of the series) unless noted
# Procedure, shortened: as §1
# [4] = qHTS profiling of the MIPE4 collection as inhibitors of Plasmodium falciparum (DD2) proliferation (AID 743345); details: P. falciparum Dd2 in erythrocytes, SYBR Green DNA, 72 h; at 28.5 µM (top of the series) unless noted
# Procedure, shortened: as §1
# [5] = qHTS profiling of the MIPE4 collection as inhibitors of Plasmodium falciparum (DD2) proliferation (Rep 2) (AID 743346); details: P. falciparum Dd2 in erythrocytes, SYBR Green DNA, 72 h; at 28.5 µM (top of the series) unless noted
# Procedure, shortened: as §1
# [6] = qHTS profiling of the MIPE4 collection as inhibitors of Plasmodium falciparum (HB3) proliferation (AID 743347);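 also: plate controls were DMSO vehicle wells for no effect and artemisinin wells for full effect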; details: P. falciparum HB3 in erythrocytes, SYBR Green DNA, 72 h; at 28.5 µM (top of the series) unless noted
# Procedure, shortened: as §1
# [7] = High-throughput drug toxicity screening in the BPDCN cell line Gen2.2 (AID 1224824); details: Gen2.2 BPDCN cells; at 45.8 µM (top of the series) unless noted;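 also: cells exposed to compounds for 48 h before reading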
# Procedure, shortened: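 CellTiter-Glo luminescence after 48 h compound exposure of Gen2.2 cells; percent activity set with DMSO as 100% and bortezomib (9.2 uM final) as 0%. Cells seeded at 500 per well, RPMI + 10% FBS, 37 °C.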
# [8] = High-throughput drug toxicity screening in the BPDCN cell line Cal-1 (AID 1224825); details: Cal-1 BPDCN cell viability, qHTS; at 45.8 µM (top of the series) unless noted
# Procedure, shortened: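 500 Cal-1 cells/well, RPMI + glutamine + 10% FBS (phenol red-free); cpd added by pin tool; 48 h, 37C, 5% CO2; CTG 15 min RT, lumi read. Normalised: DMSO 100%, bortezomib 9.2 uM 0%.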
# [9] = qHTS assay for measurement of the activity of small molecule inhibitors on Zika virus induced Caspase-3 activity in human iPSC derived neural progenitor cells (hNPCs) (AID 1224857; active = well fitted curve in the direction sought with a large enough effect; an effect the other way counts as inactive or inconclusive; also: nearly all actives have a fitted effect of over 65% in size; also: potency is read from the fitted curve at half-maximal effect)
# Procedure, shortened: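 Zika virus (2 FFU/cell) infection of human iPSC-derived NPCs, 6 h, following 1 h compound preincubation. Read-out: Caspase-Glo 3/7 luminescence.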
SMILES,remaining parasite growth % (stronger effect = lower value) [1] [%],"remaining proliferation (% of control), lower = more inhibition [2] [%]","parasite growth, % of DMSO control [3] [%]","parasite growth remaining, % of DMSO control (lower = more inhibition) [4] [%]","parasite growth, % of control (lower = inhibition) [5] [%]","growth, % of control [6] [%]","cell viability, % of control (lower = more cytotoxic) [7] [%]",viability (% of control) [8] [%],Potency [9]
CC(C)(C)COc1ccc(-n2cc(C(=O)O)cn2)cc1C#N,28.3,91.7,75,90.1,76.9,67.6,112,106,
C=C1C(=O)OC(CCCCCCCC)C1C(=O)O (stereo not given),,,50.6,76.2,,61.5,15.6,98,inactive
O=C1C[C@@H](c2ccc(O)cc2)Oc2cc(O)cc(O)c21,,,20,,,5.63,70.3,103,18.7 µM (active)
COc1ccc2c3c1OC1C[C@@H](O)C=C[C@@]31CCN(C)C2 (stereo not given in full),,,,100,,69.6,113,96.5,inactive
CCc1ccc(OCc2ccccc2C(=O)Nc2ccc3nc(C)cc(N)c3c2)cc1,-0.867,0.0187,5.35,6.22,,10,7.97,4.73,
O=C(Nc1ccccc1Br)N[C@@H]1CCN(c2ccc(C(F)(F)F)cn2)C1,,,73.6,96.2,,71.2,266,101,inactive
COc1cc(N2CCC(N3CCN(C)CC3)CC2)ccc1Nc1ncnc(Nc2ccccc2S(=O)(=O)C(C)C)n1,,,8.76,8.1,,4.08,2,6.26,inactive
CC1CCC(C(=O)N(c2cc(C#CC(C)(C)C)sc2C(=O)O)C2CCC(O)CC2)CC1 (stereo not given),,,4.72,54.5,,3.91,50.9,92,inactive
C[C@@H]1CCN(C(=O)CC#N)C[C@H]1N(C)c1ncnc2[nH]ccc12,89.8,56.2,72.5,96.3,93.5,74.7,52.4,110,
Cc1ccc(C(=O)Nc2cccc(C(F)(F)F)c2)cc1Nc1nc(-c2cccnc2)nc2c1cnn2C,,,7.71,12,27.1,10.4,6.02,3.12,
CO[C@@H](C(=O)N1Cc2[nH]nc(NC(=O)c3ccc(N4CCN(C)CC4)cc3)c2C1)c1ccccc1,5.46,7.25,6.06,12.3,10.5,3.96,134,6.89,
CCOc1ccc(Nc2nc(-c3c(C)nc4ccccn34)cs2)cc1,2.43,7.43,11.9,17.3,15.8,4.43,11,7.46,
CC=C(C)C(=O)O[C@H]1C(C)=C[C@]23C(=O)[C@@H](C=C(CO)[C@@H](O)[C@]12O)[C@H]1[C@@H](C[C@H]3C)C1(C)C,,,18.7,,28.1,21,38.4,12.7,inactive
CNC1CCC(N(Cc2cccc(-c3ccncc3)c2)C(=O)c2sc3c(F)ccc(F)c3c2Cl)CC1 (stereo not given),,,4.87,7.02,,6.39,0.6,0.705,inactive
C[C@H]1[C@H](NC(=O)C(=NOC(C)(C)C(=O)O)c2csc(N)n2)C(=O)N1S(=O)(=O)O,,,,,,102,120,121,inactive
c1ccc2c(-c3cnn4cc(-c5ccc(N6CCNCC6)cc5)cnc34)ccnc2c1,-1.65,,4.34,5.98,6.79,5.81,3.03,3.05,
C[C@]12CCC3c4ccc(O)cc4CCC3C1CCC2=O (stereo not given in full),,,51.9,75.4,54.3,66.9,54,62.5,
Cn1c(N2CCCCS2(=O)=O)nc(C(=O)NCc2ccc(F)cc2)c(O)c1=O,,,101,104,83.1,62.6,60.2,96.9,inactive

SMILES,remaining parasite growth % (stronger effect = lower value) [1] [%],"remaining proliferation (% of control), lower = more inhibition [2] [%]","parasite growth, % of DMSO control [3] [%]","parasite growth remaining, % of DMSO control (lower = more inhibition) [4] [%]","parasite growth, % of control (lower = inhibition) [5] [%]","growth, % of control [6] [%]","cell viability, % of control (lower = more cytotoxic) [7] [%]",viability (% of control) [8] [%],Potency [9]
O=C(NC1CCOCC1)c1ccc(-c2cc(-c3cn[nH]c3-c3ccccn3)ccn2)cc1,,,17.3,82.7,40.9,47.3,724,131,inactive
CCCCCCCCCCCC1=C(O)C(=O)C=C(O)C1=O,,,54.7,63.9,16.4,27.2,52.7,15.1,inactive
Oc1ccc(C2=Cc3ccc(O)cc3OC2)cc1,,,19.6,34.7,27.9,24.6,16.5,3.88,
CC[C@@]1(O)C[C@H](O[C@H]2C[C@H](N(C)C)[C@H](O[C@H]3C[C@H](O)[C@H](O[C@H]4CCC(=O)[C@H](C)O4)[C@H](C)O3)[C@H](C)O2)c2c(cc3c(c2O)C(=O)c2c(O)cccc2C3=O)[C@@H]1C(=O)OC,,,3.31,4.79,5.22,2.06,5.55,3.95,
CCc1ccc(C=C2SC(=S)NC2=O)cc1,,,77.1,93.8,115,87.9,159,83.2,20.9 µM (active)
CCOC(=O)O[C@]1(C(=O)OCCl)CC[C@@H]2[C@H]3CCC4=CC(=O)C=C[C@]4(C)[C@@H]3[C@@H](O)C[C@@]21C,,,48.2,86.4,,68.7,84.3,77.6,inactive
Cc1ccc(/C=N/NC(=O)c2ccccc2Oc2ccccc2)o1,,,82.9,103,,92,76,18.6,inactive
Nc1ncnc2c1ncn2[C@@H]1O[C@H](CO)C[C@@H]1O,,,43.4,56.1,,79,96.4,39.8,inactive
CCOC(=O)C1=C(N)Oc2ccc(Br)cc2C1C(C#N)C(=O)OCC (stereo not given),,,91.3,95.8,93.2,107,3.23,9.05,
CN(C)c1cc(NC(=O)CNC(C)(C)C)c(O)c2c1C[C@@H]1C[C@H]3[C@H](N(C)C)C(=O)C(C(N)=O)=C(O)[C@@]3(O)C(=O)C1=C2O,,,83,90.5,106,98.7,142,97.2,
COc1cc2c(cc1OC)CN(CCc1ccc(NC(=O)c3cc(OC)c(OC)cc3NC(=O)c3cnc4ccccc4c3)cc1)CC2,,,39.1,83.6,83.4,93.6,115,93.8,
CS(=O)(=O)N(Cc1ccco1)CC(O)Cn1c2ccccc2c2ccccc21 (stereo not given),,,34.3,12.4,58.2,16.4,75.4,65.5,
COC(=O)C1=CO[C@@H](O)[C@@H]2C(CO)=CC[C@@H]12,,,83,85.9,98.4,91,17.3,16.7,
CC(C)(C)OC(=O)N[C@H]1CCCCCC=C[C@@H]2C[C@@]2(C(=O)NS(=O)(=O)C2CC2)NC(=O)[C@@H]2C[C@@H](OC(=O)N3Cc4cccc(F)c4C3)CN2C1=O,,,11.7,40.6,10.1,4.63,46.5,99.3,
Clc1ccc(COC(Cn2ccnc2)c2ccc(Cl)cc2Cl)cc1 (stereo not given),,,5.45,6.85,9.72,3.47,115,70.1,
CC(C)n1cnc2c(NCCCCCCNC(=O)OC(C)(C)C)nc(NCCO)nc21,,,20.1,60.6,24.8,21.3,186,100,
Nc1ncnc2c1ncn2[C@@H]1O[C@@H](CO)[C@H](O)[C@H]1O,,,103,84.1,114,111,235,117,
